Measured values published in PubChem BioAssay AID2113 (National Center for Advancing Translational Sciences (NCATS), 2009).
Records with an inconclusive call do not appear. The source made the active and inactive calls. The call rests on the fitted dose curve; in most records, active means well fitted curve in either direction with a large enough effect; inconclusive means small, poorly fitted or top-dose-only effect; inactive means no such curve, though single readings can be large or run the other way.

Target: Lysosomal alpha-glucosidase (Homo sapiens) (UniProt P10253)
Test: Confirmation of Inhibitors and Activators of Human alpha-Glucosidase From Spleen Homogenate;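 on Potency: fluorescence of 4-methylumbelliferone released from a fluorogenic glucopyranoside substrate at pH 5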; on activity change, both directions: 0% is about no effect
Conditions: alpha-glucosidase enzyme activity; series mostly up to 60.5 µM; activity change, both directions: at the top concentration
How it was run: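 Compounds titrated against spleen-homogenate alpha-glucosidase, pH 5.0, 1 mM 4-MU-glucoside substrate, 37 C for 40 min. Fluorescence after pH 10 stop, normalised to no-enzyme and enzyme controls; Hill-equation AC50.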
Potency means the concentration at half of the fitted maximal effect.

| Compound | activity change, both directions | Potency |
| --- | --- | --- |
| Cc1nnc(SCC(=O)Nc2ccc3c(c2)COC3=O)n1-c1ccccc1 | 1.17% [at 31.5 µM] (inactive) | – |
| O=S(=O)(c1ccccc1)N1CCN(c2ccccc2)CC1 | 1.33% (inactive) | – |
| Nc1ccccc1S(=O)(=O)N1CCOCC1 | 3.59% (inactive) | – |
| COc1cc2cc(CN(Cc3nnnn3Cc3ccccc3)CC3CCCO3)c(=O)[nH]c2cc1OC (stereo unspecified) | 2.42% [at 31.5 µM] (inactive) | – |
| COc1ccc(CCn2c(=S)[nH]c(=O)c3c(C)cc(C)nc32)cc1OC | -3.35% (inactive) | – |
| Cc1ccc(S(=O)(=O)N2CCN(CC(=O)N/N=C\c3ccccn3)CC2)cc1 | -32.6% (inactive) | – |
| O=c1oc2cc(O)ccc2cc1-c1nc2c(s1)CCc1ccccc1-2 | – | 31.6 µM (active) |
| OCC1NCC(O)C(O)C1O (stereo unspecified) | -99.2% (inactive) | – |
| CCCN1CNc2c(c(=O)[nH]c(=S)n2CCc2c(OC)cccc2OC)C1 | 7.74% (inactive) | – |
| COC(=O)c1ccc(CSc2cc(C)c3cccc(C)c3n2)o1 | 4.59% [at 31.5 µM] (inactive) | – |
| CN(CCO)S(=O)(=O)c1ccc2c(c1)C(=NNC(N)=O)c1cc(S(=O)(=O)N(C)CCO)ccc1-2 | -4.76% (inactive) | – |
| O=S(=O)(c1cccc(Br)c1)N1CCOCC1 | -8.22% (inactive) | – |
| O=c1oc2ccc3ccccc3c2cc1-c1nc2c(s1)CCc1ccccc1-2 | 7.81% (inactive) | – |
| Cc1ccc(S(=O)(=O)N2CCN(C(=O)C3COc4ccccc4O3)CC2)cc1C (stereo unspecified) | -17.9% (inactive) | – |
| CCOC(=O)C1CCCN(C(=O)CCC(=O)Nc2ccc3nc(N4CCOCC4)cc(C)c3c2)C1 (stereo unspecified) | 25.1% [at 31.5 µM] (inactive) | – |
| O=c1oc2ccc(Br)cc2cc1-c1nc2c(s1)CCc1ccccc1-2 | -7.86% (inactive) | – |
| CN(C(=O)N1CCN(S(=O)(=O)c2ccccc2)CC1)c1ccccc1 | -16.2% (inactive) | – |
| O=C(NCCCN1CCOCC1)c1cccs1 | 2.54% [at 31.5 µM] (inactive) | – |

| Compound | activity change, both directions | Potency |
| --- | --- | --- |
| CCN(CC)S(=O)(=O)c1ccc2c(c1)C(=NNc1ccccc1)c1cc(S(=O)(=O)N(CC)CC)ccc1-2 | -4.74% (inactive) | – |
| Cc1ccc(S(=O)(=O)N2CCN(C(=O)CSc3nc4ccccc4c(=O)[nH]3)CC2)c(C)c1 | -28.9% (inactive) | – |
| OC[C@H]1NC[C@@H](O)[C@@H]1O | -82.2% (inactive) | – |
| COc1cc(=O)[nH]c(=O)n1CC(=O)c1ccccc1 | 1.27% [at 31.5 µM] (inactive) | – |
| COc1cc(C2c3cc4c(cc3C(OC3OC5COC(C)O[C@@H]5C(O)C3O)C3COC(=O)C23)OCO4)cc(OC)c1O (stereo partly specified) | – | 25.1 µM (active) |
| CC(=O)c1ccc(N2CCN(S(=O)(=O)c3ccc4c(c3)OCC(=O)N4)CC2)cc1 | -10.1% (inactive) | – |
| COc1ccc(CCn2c3c(c(=O)[nH]c2=O)C(NC(=O)c2cccs2)(C(F)(F)F)C(=O)N3)cc1OC (stereo unspecified) | 4.85% [at 31.5 µM] (inactive) | – |
| COc1ccc(/C=C/c2nnc(NC(C)=O)s2)cc1 | 1.39% (inactive) | – |
| CCc1ccc(-c2nc(-c3cc4ccc(OC(C)=O)cc4oc3=O)sc2C)cc1 | 3.56% (inactive) | – |
| OC[C@H]1NC[C@H](O)[C@@H](O)[C@H]1O | -99.6% [at 286 µM] (inactive) | – |
| C(=C/c1ccc2ccccc2n1)/c1ccc2c(c1)OCO2 | 9.52% (inactive) | – |
| O=C(O)Cn1nnnc1SCC(=O)Nc1ccc(OC(F)(F)F)cc1 | 0.139% [at 31.5 µM] (inactive) | – |
| CCCN1CNc2c(c(=O)[nH]c(=S)n2CCc2ccccc2Cl)C1 | – | 15.8 µM (active) |
| CC(C)NCC(O)COc1cccc2[nH]ccc12 (stereo unspecified) | 1.09% (inactive) | – |
| Cc1cccc(S(=O)(=O)c2c(N)n(-c3ccccc3)c3nc4ccccc4nc23)c1 | 12.7% [at 31.5 µM] (inactive) | – |
| Cc1ccc2c(c1)c1ncnc(N3CCC4(CC3)OCCO4)c1n2C | 8.53% [at 31.5 µM] (inactive) | – |
| CCOC(=O)C(CC)(CCC(=O)O)c1csc(Nc2ccc(C)cc2)n1 (stereo unspecified) | 15% [at 31.5 µM] (inactive) | – |
| Cc1sc(-c2cc3cc(Cl)ccc3oc2=O)nc1-c1ccccc1 | 6.22% (inactive) | – |
